DT40 TDP1 CPT: growth inhibition of DT40 Tdp1-/-;hTDP1 cells with camptothecin (screen for TDP1 inhibitors) | chicken DT40 Tdp1-/-;hTDP1 cells + 20 nM CPT, ATP luminescence, 48 h | Potency, µM (top dose mostly 46.2 µM), usual class: inhibitors | actives 12% (n = 420,000) | AID 686979; also: nearly all actives have a fitted effect of over 55% in size
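Chicken DT40 Tdp1-/- cells stably complemented with human TDP1 were seeded at 400 cells/well in medium containing 20 nM camptothecin, exposed to pin-transferred compounds, and grown at 37 °C for at least 48 hr. Viability was read as ATP luminescence.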
HT1080 IDH1KD tx: kills HT-1080 cells with IDH1 knockdown; Potency, µM (series often up to 46.1 µM), most hits filed as cytotoxic; actives 2% (n = 360,000); HT-1080 IDH1 knockdown viability, ATP luminescence, 48 h
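Using the IDH1-knockdown HT-1080 line run in the same batch and compound series as the NT line, viability after 48 h at 37 °C was determined by CellTiter-Glo luminescence and expressed as % activity.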
HT1080NT lethal: kills 2HG-producing HT-1080-NT fibrosarcoma cells. HT-1080-NT fibrosarcoma viability, CellTiter-Glo ATP luminescence, 48 h. Potency, µM (highest dose often 46.1 µM), hits mostly cytotoxic. actives 1.6% (n = 360,000). AID 686970;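 also: NT is the 2HG producing partner of a matched IDH1 knockdown line; nearly all actives have a fitted effect of over 55% in size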
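HT-1080-NT; 750 cells/well; 5% FBS RPMI; 48 h compound, 37 degrees C; CellTiter-Glo luminescence; curve fitting and curve-class assignment.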
TDP1 cell noCPT: qHTS for Inhibitors of human tyrosyl-DNA phosphodiesterase 1 (TDP1): qHTS in cells in absence of CPT | DT40 Tdp1-/- hTDP1 cells, no CPT, ATP luminescence, 48 h | Potency, µM (series often up to 46.2 µM), hits mostly inhibitors | actives 15% (n = 420,000) | AID 686978, 2013; also: nearly all actives have a fitted effect of over 55% in size
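Chicken DT40 Tdp1-/- cells complemented with human TDP1, screened without camptothecin (DMSO vehicle only), 400 cells/well. Compounds pin-transferred, cells incubated at 37 °C for at least 48 hr. Growth read as ATP-dependent luminescence (CellTiter-Glo, 30 min at RT).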
IL-1B inflam inh: blocks inflammasome-driven IL-1 beta release | activity change, % at 57.5 µM | THP-1 LPS/ATP IL-1B secretion, AlphaLISA, 16 h; stronger effect = lower value | actives 4.7% (n = 360,000); in the data active = activity change below about -50%; inconclusive = mostly about -30% to -49%
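Secreted IL-1B measured by AlphaLISA bead assay after 16 h compound exposure of THP-1 cells; compounds (final up to 57.5 uM) added 1 h before LPS (250 ng/mL) and ATP (1.25 mM) stimulation; lower signal means less secretion.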
Of the large screens only hits and unclear results are named; the others gave an inactive call. Rows were chosen to be rich in hits. Some 19% of all compounds tested hit in one or more screens of this group. Unless noted, calls follow the shape of the dose curve; as a rule, active = well fitted curve in the direction sought with a large enough effect; inconclusive = small, poorly fitted or top-dose-only effect, or another doubt; inactive = no such curve, though single readings can be large; an effect the other way counts as inactive or inconclusive.

O=C(NCCN1CCN(c2ccccc2)CC1)c1cccn2c(=O)c3cc(Cl)ccc3nc12	DT40 TDP1 CPT inconclusive, TDP1 cell noCPT 18.4µM
COc1ccc(CCNc2nc(-c3cccnc3)nc3ccccc23)cc1OC	DT40 TDP1 CPT 13µM, HT1080 IDH1KD tx 10.3µM, HT1080NT lethal inconclusive, TDP1 cell noCPT 9.2µM, IL-1B inflam inh inconclusive
C=CC[C@@H](CC(=O)N[C@@H](CO)Cc1ccccc1)C(=O)N[C@H](COC(=O)[C@H](CC=C)CC(=O)OC(C)(C)C)Cc1c[nH]c2ccccc12	DT40 TDP1 CPT inconclusive, HT1080NT lethal inconclusive, TDP1 cell noCPT 21µM
O=C(c1ccccc1)c1ccc(OCC(O)CN2CCN(Cc3ccccc3)CC2)cc1 (stereo unspecified)	DT40 TDP1 CPT 21µM, TDP1 cell noCPT 23µM, IL-1B inflam inh inconclusive
NS(=O)(=O)c1ccc(Sc2nc3ccccc3s2)c([N+](=O)[O-])c1	DT40 TDP1 CPT 9.2µM, HT1080 IDH1KD tx 7.3µM, HT1080NT lethal inconclusive, TDP1 cell noCPT 10µM, IL-1B inflam inh -99
CCc1nnc(NC(=O)c2ccc3ccccc3n2)s1	DT40 TDP1 CPT inconclusive, TDP1 cell noCPT 18µM
CCN(CC(=O)Nc1c(F)cccc1F)C(=O)c1cccc(S(=O)(=O)N2CCN(c3ccccc3)CC2)c1	DT40 TDP1 CPT inconclusive, TDP1 cell noCPT inconclusive
Cc1nc(SCc2ccc(O)c([N+](=O)[O-])c2)c([N+](=O)[O-])[nH]1	DT40 TDP1 CPT 21µM, TDP1 cell noCPT 21µM
COC(=O)CCCC1=CC2=C(c3ccccc3)C(=O)C(C)(OC(=O)C3CCCC3)C(=O)C2=CN1Cc1ccco1 (stereo unspecified)	TDP1 cell noCPT inconclusive
CC(C)(C)c1ccc(-n2ncc3c2CCCC3NC(=O)CN2CCCCC2=O)cc1 (stereo unspecified)	DT40 TDP1 CPT 16µM, HT1080 IDH1KD tx inconclusive, HT1080NT lethal inconclusive, TDP1 cell noCPT inconclusive
O=C(C[C@H]1CC[C@@H]2[C@H](COC[C@H](O)CN2C(=O)c2cnccn2)O1)NCc1ccc(Cl)cc1	none
CSc1cccc(CN(C)C(=O)C2CCC(=O)N(CCCN3CCCC3=O)C2)c1 (stereo unspecified)	IL-1B inflam inh inconclusive
CCOC(=O)C(=CNNc1ccccc1)C(=O)OCC	DT40 TDP1 CPT 4.6µM, TDP1 cell noCPT 16µM
COC(=O)c1cc(S(=O)(=O)N2CCN(c3cccc(C)c3C)CC2)c[nH]1	DT40 TDP1 CPT inconclusive, TDP1 cell noCPT inconclusive
Cc1cc(-c2ccc(C(C)C)c(S(=O)(=O)N3CCN(c4ccccn4)CC3)c2)on1	DT40 TDP1 CPT 18µM, TDP1 cell noCPT 21µM
c1ccc2cc(OCc3nc4ccccc4[nH]3)ccc2c1	DT40 TDP1 CPT inconclusive, HT1080NT lethal inconclusive, TDP1 cell noCPT inconclusive, IL-1B inflam inh inconclusive
O=C(c1ccccc1)c1cc2ccc(O)cc2oc1=O	DT40 TDP1 CPT inconclusive, HT1080 IDH1KD tx inconclusive, HT1080NT lethal inconclusive
O=C(N/N=C/c1cccc2ccccc12)c1cccs1	DT40 TDP1 CPT 25.9µM, TDP1 cell noCPT inconclusive
CCC(O)CNC(=O)NC(=C(Cl)Cl)c1ccc(C)c(F)c1 (stereo unspecified)	DT40 TDP1 CPT inconclusive, TDP1 cell noCPT 10µM, IL-1B inflam inh -73
CCN(CC(O)COc1ccc(OCC(O)CN(CC)C2CCCCC2)cc1)C1CCCCC1 (stereo unspecified)	DT40 TDP1 CPT inconclusive, HT1080 IDH1KD tx inconclusive, TDP1 cell noCPT inconclusive, IL-1B inflam inh -66
CCCCNC(=O)COC(=O)C1CCN(S(=O)(=O)c2ccc3c(c2)OCCO3)CC1	none
Cc1ccc(Cn2c(C3CCCN3c3nc(-c4ccc(F)cc4)cs3)nc3cc(C(=O)NCCCO)ccc32)cc1 (stereo unspecified)	DT40 TDP1 CPT 21µM, HT1080 IDH1KD tx inconclusive, HT1080NT lethal inconclusive, TDP1 cell noCPT inconclusive
CCCC1CCC(c2ccc(C(=O)NN)cc2)CC1 (stereo unspecified)	DT40 TDP1 CPT 29.1µM, TDP1 cell noCPT 29.1µM
CC(=O)NNS(=O)(=O)c1scc(S(=O)(=O)c2ccc(Cl)cc2)c1C	none
CCCCCCCCN1C(=O)[C@H](CC(=O)NCCCN2CCCC2=O)C[C@@]2(C(=O)OC)CCCCC=C12	DT40 TDP1 CPT inconclusive, TDP1 cell noCPT inconclusive
Oc1ccc(C[C@H]2CNCCN2CCc2cc(C(F)(F)F)cc(C(F)(F)F)c2)cc1	DT40 TDP1 CPT 10µM, HT1080NT lethal inconclusive, TDP1 cell noCPT inconclusive, IL-1B inflam inh inconclusive
Nc1c(-c2nn[nH]n2)cnn1-c1cc(Cl)cc(Cl)c1	none
C/C(Cl)=C\Cn1c(Nc2ccc(C)cc2)nc2c1c(=O)n(C)c(=O)n2C	DT40 TDP1 CPT inconclusive, TDP1 cell noCPT inconclusive
O=C(NCc1cccnc1)C1CCN(Cc2cc3ccccc3n2Cc2cccc(Cl)c2)CC1	DT40 TDP1 CPT inconclusive, TDP1 cell noCPT 18µM (no result: HT1080 IDH1KD tx, HT1080NT lethal, IL-1B inflam inh)
CCOC(=O)c1cc(-c2ccc(C)cc2)n(CCC(=O)N2CCN(c3ccccn3)CC2)c1C	DT40 TDP1 CPT 23.1µM, TDP1 cell noCPT 23.1µM, IL-1B inflam inh -55.8
CC1(C(=O)NS(=O)(=O)Cc2ccccc2)CCN1C(=O)Cc1ccccc1Cl (stereo unspecified)	none
CCCCN(C)C(=O)Cn1ncc2c3ccccc3n(CCC)c2c1=O	DT40 TDP1 CPT inconclusive, TDP1 cell noCPT inconclusive
Cc1nc(-c2ccc(S(=O)(=O)Nc3ccc(C#N)cc3)cc2)co1	TDP1 cell noCPT inconclusive (no result: HT1080 IDH1KD tx, HT1080NT lethal, IL-1B inflam inh)
O=C(NCc1nnnn1-c1ccc(F)cc1)c1ccc(S(=O)(=O)N2CCOCC2)cc1	TDP1 cell noCPT inconclusive
O=[N+]([O-])c1ccc(NN=C(c2ccccc2)c2ccccc2)nc1	TDP1 cell noCPT inconclusive
C/C(=N\NC(=S)NC1CCCCC1)c1cccs1	DT40 TDP1 CPT 13µM, TDP1 cell noCPT 10µM
